PubChem BioAssay AID1376 (SRMLSC, 2008)
Among all 220,000 compounds or so, about 530 (0.24%) were called active. Only a selection was taken, and actives are over-represented in it overall. Results with a measured potency or affinity are listed apart. Values without a mark were called inactive. Rule as the data show it: active = inhibition above about 13%; inconclusive = no clear call, values can overlap the other calls; inactive = below that.

Target: Bifunctional protein GlmU (Mycobacterium tuberculosis (strain ATCC 25618 / H37Rv)) (UniProt P9WMN3)
Sequence (P9WMN3 whole entry, looked up): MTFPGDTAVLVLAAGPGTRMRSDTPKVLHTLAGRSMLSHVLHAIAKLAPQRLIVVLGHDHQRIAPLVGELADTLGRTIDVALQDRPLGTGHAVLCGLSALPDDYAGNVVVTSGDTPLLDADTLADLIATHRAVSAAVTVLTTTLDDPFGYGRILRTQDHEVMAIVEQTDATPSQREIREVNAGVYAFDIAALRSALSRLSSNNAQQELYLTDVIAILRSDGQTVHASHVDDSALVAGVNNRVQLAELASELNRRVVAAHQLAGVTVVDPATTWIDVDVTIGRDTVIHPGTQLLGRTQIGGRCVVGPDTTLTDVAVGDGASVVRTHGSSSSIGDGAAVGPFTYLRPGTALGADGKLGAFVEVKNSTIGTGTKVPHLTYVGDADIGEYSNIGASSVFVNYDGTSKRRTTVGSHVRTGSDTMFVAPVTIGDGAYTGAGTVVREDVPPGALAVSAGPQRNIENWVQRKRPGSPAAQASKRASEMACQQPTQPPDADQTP
Test: inhibition of mycobacterial GlmU enzyme – biochemical, glucosamine-1-phosphate acetyltransferase (AID 1376);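 also: 0% = complete reaction with vehicle and 100% = reaction without substrate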
Conditions: M. tuberculosis GlmU acetyltransferase enzyme assay; stronger effect = higher value;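 tested at 30 µM in the primary screen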

How did the inhibition turn out when `CCOc1ccccc1NC=C1C(=O)OC2(CCCCC2)OC1=O` was run?
The inhibition was -1.31%.

`COc1ccc(C(=O)CSc2n[nH]c(-c3ccco3)n2)cc1` was tested. Which inhibition did it give?
Its inhibition is 4.52%.

With `Nc1ccc(Cc2ccc(N)c(O)c2)cc1O` as the compound, how does the inhibition read?
Its inhibition is 13.4% (active).

For `CCOc1cccc(CNCc2ccc(C(=O)O)cc2)c1`, which inhibition is on record?
The inhibition was -1.27%.

With `c1cncc(-c2nnc3n2CCC3)c1` as the compound, how does the inhibition read?
The inhibition was -0.26%.

For `CC1(C)CC(=O)C2=C(C1)NC(=O)C21C(C(=O)OC(C)(C)C)=C(N)Oc2ccc(Br)cc21` (centres undefined), which inhibition is on record?
The inhibition was 4.2%.

`Cc1ccc(-n2ncc(C(=O)NCc3ccc4c(c3)OCO4)c2NC(=O)c2ccco2)cc1C` was tested. Which inhibition did it give?
Its inhibition is 6.03%.

For `COc1ccc(/C=C2\SC(=S)N(C(Cc3ccccc3)C(=O)O)C2=O)cc1` (centres undefined), which inhibition is on record?
The inhibition was 1.51%.

Which inhibition does the source give for `O=C1C2C3C=CC(C3)C2C(=O)N1CCCCCCN1C(=O)C2C3C=CC(C3)C2C1=O` (centres undefined) here?
Its inhibition is -4.36%.

With `Cc1cc(NCC2CCCO2)n2c(nc3ccccc32)c1C#N` (centres undefined) as the compound, how does the inhibition read?
The inhibition was 12.8% (active).

How did the inhibition turn out when `NS(=O)(=O)c1ccc(NC(=O)CSc2nnc(COc3ccccc3Cl)n2C2CC2)cc1` was run?
The inhibition was 13.3% (active).

`CN(C)S(=O)(=O)c1ccc(C(=O)NCc2ccco2)cc1` was tested. Which inhibition did it give?
The inhibition was 7.54%.

With `Cc1ccc(-c2nc3ccccc3s2)cc1NC(=S)NC(=O)/C=C/c1ccco1` as the compound, how does the inhibition read?
Its inhibition is 3.24%.

With `c1ccc(CSc2ccc(-c3cccnc3)nn2)cc1` as the compound, how does the inhibition read?
Its inhibition is -0.08%.

Which inhibition does the source give for `O=C(O)c1ccccc1Nc1ccccc1C(=O)O` here?
The inhibition was -0.95%.

How did the inhibition turn out when `COC(=O)CCCC1=CC2=C(c3ccccc3)C(=O)C(C)(OC(=O)C3CCCC3)C(=O)C2=CN1C1CC1` (centres undefined) was run?
Its inhibition is 1.9%.

With `Nc1ccc(Nc2ccccc2)c(Cl)c1` as the compound, how does the inhibition read?
The inhibition was 3.28%.

`CCOc1ccc(NS(=O)(=O)c2ccc3[nH]c(=O)cc(C(=O)O)c3c2)cc1` was tested. Which inhibition did it give?
Its inhibition is 5.18%.

With `Clc1nssc1=Nc1ccccc1` as the compound, how does the inhibition read?
The inhibition was 14.6% (active).

With `COc1cc(C(Nc2ccc(S(=O)(=O)N3CCC(C)CC3)cc2)C(=O)NCC2CCCO2)cc(OC)c1OC` (centres undefined) as the compound, how does the inhibition read?
The inhibition was 0.15%.

Which inhibition does the source give for `COc1ccc(C(=O)N2CCOCC2)cc1Br` here?
The inhibition was -2.45%.

Which inhibition does the source give for `O=C(CC1Sc2ccccc2NC1=O)Nc1cccc(-c2nnc3n2CCCCC3)c1` (centres undefined) here?
The inhibition was 14.3% (active).

With `CC(C)(C)C1CCC(=NNC(=O)CC(=O)NCc2ccccc2)CC1` (centres undefined) as the compound, how does the inhibition read?
The inhibition was 0.32%.

`O=C(NCCCN1CCOCC1)c1sc2cc(Cl)ccc2c1Cl` was tested. Which inhibition did it give?
Its inhibition is 4.82%.

How did the inhibition turn out when `COc1ccccc1N1C(=N)S/C(=C\c2ccc(-c3ccccc3C(=O)O)o2)C1=O` was run?
Its inhibition is 8.5%.

With `Cc1cnc(C)c(N2CCC(C(=O)NCc3cccs3)CC2)n1` as the compound, how does the inhibition read?
The inhibition was 2.06%.

Which inhibition does the source give for `NS(=O)(=O)c1cccc(NC(=O)CSc2nc3ccccc3[nH]2)c1` here?
The inhibition was 4.49%.

Which inhibition does the source give for `O=C(NC(Oc1ccccc1)C(Cl)(Cl)Cl)c1ccccc1` (centres undefined) here?
Its inhibition is 2.49%.

For `O=C1NC(=O)N(c2ccccc2)C(=O)/C1=C/c1ccc(Sc2ccccc2)o1`, which inhibition is on record?
Its inhibition is 19.6%.

`CSc1nnc([C@@H]2CCCN2C(=O)OC(C)(C)C)o1` was tested. Which inhibition did it give?
The inhibition was 6.66%.

How did the inhibition turn out when `CCSc1ccccc1C(=O)NC1CCCCC1` was run?
The inhibition was 2.94%.

For `Cc1cc(=O)cc(C)n1-c1ccc(Cl)cc1`, which inhibition is on record?
The inhibition was 1.93%.

Which inhibition does the source give for `COC(=O)C(C(=O)OC)c1ncccc1[N+](=O)[O-]` here?
Its inhibition is 3.41%.

With `COCc1cc(C)nc(SCC(=O)Nc2ccccc2C)c1C#N` as the compound, how does the inhibition read?
Its inhibition is 2.63%.

How did the inhibition turn out when `CS(=O)(=O)N(CC(=O)Nc1ccc(F)cc1F)c1cccc([N+](=O)[O-])c1` was run?
The inhibition was 14.6% (active).

With `O=S(=O)(O)c1cccc(N=Nc2c(O)ccc3ccccc23)c1` as the compound, how does the inhibition read?
The inhibition was 3.89%.

For `O=C(O)C1Cc2ccccc2CN1C(=O)COc1ccc(Br)cc1` (centres undefined), which inhibition is on record?
The inhibition was 12.6%.

How did the inhibition turn out when `C=CCOc1c(CNc2ccc(C(=O)O)cc2)cccc1OCC` was run?
The inhibition was -3.36%.

`O=C(O)c1ccc2c(c1)C(=O)/C(=C/c1ccccc1)C2=O` was tested. Which inhibition did it give?
Its inhibition is 18.9%.

How did the inhibition turn out when `O=C(O)c1cccc(-n2cccc2/C=C2/NC(=O)N(c3ccc(Cl)cc3)C2=O)c1` was run?
Its inhibition is 68.6% (active).

With `CCOc1cccc(NC(=O)/C(C#N)=C\c2cccnc2)c1` as the compound, how does the inhibition read?
The inhibition was -1.75%.

Which inhibition does the source give for `Nc1c(C(=O)NCC2CCCO2)sc2nc3c(c(-c4ccco4)c12)CC/C3=C\c1ccco1` (centres undefined) here?
Its inhibition is 12.4%.

With `COc1cc(/C=C2/C(=N)N3C=CSC3=NC2=O)ccc1OCCCOc1ccccc1C` as the compound, how does the inhibition read?
The inhibition was -3.86%.

Which inhibition does the source give for `CC(C)Oc1ccc(C2NC(=O)NC2=O)cc1` (centres undefined) here?
Its inhibition is 14.6% (active).

Which inhibition does the source give for `CNC(=O)c1ncoc1-c1ccc(Cl)cc1` here?
The inhibition was -1.29%.

For `CCOC(=O)C(NC(C)=O)(OCc1ccccc1)C(F)(F)F` (centres undefined), which inhibition is on record?
The inhibition was 1.91%.

With `COc1ccc(NS(=O)(=O)c2cccc(C(=O)NNC(=O)NCCCl)c2)cc1` as the compound, how does the inhibition read?
Its inhibition is -0.61%.

How did the inhibition turn out when `CCCNCc1cc(Br)ccc1OCC(=O)NCCc1ccccc1` was run?
The inhibition was 0.38%.

How did the inhibition turn out when `O=C1/C(=C\c2ccco2)SC(=S)N1c1ccccc1` was run?
The inhibition was 8%.

For `COc1ccc(Nc2cccc(Cl)c2)c(C(=O)O)c1`, which inhibition is on record?
The inhibition was 13.1% (active).

For `Cc1c(Br)c(=O)oc2c(Br)c(O)ccc12`, which inhibition is on record?
The inhibition was 4.5%.

With `CC(C)(O)C#Cc1ccc(CN2CCN(Cc3ccccc3)C(CCO)C2)s1` (centres undefined) as the compound, how does the inhibition read?
The inhibition was 3.34%.

How did the inhibition turn out when `CCOc1ccc(Cc2n[nH]c(=S)n2N)cc1` was run?
Its inhibition is 1.55%.

How did the inhibition turn out when `Cc1c(NC(=O)c2ccc3c(c2)C(=O)N(Cc2ccco2)C3=O)cccc1C(=O)O` was run?
Its inhibition is -0.73%.

For `O=C(Nc1c(F)c(F)c(F)c(F)c1F)C1CCCCC1`, which inhibition is on record?
The inhibition was -1.91%.

Which inhibition does the source give for `COc1ccccc1N1CCN(C(=O)c2coc(=O)c(Br)c2)CC1` here?
The inhibition was 2.74%.

Which inhibition does the source give for `COC(=O)c1sc(N2C(=O)C(=O)/C(=C(/O)c3ccc(C)cc3)C2c2ccco2)nc1C` (centres undefined) here?
The inhibition was -0.75%.

`CCOC(=O)C1=C(C)N(C)C(=O)NC1c1c(C)nn(-c2ccccc2)c1C` (centres undefined) was tested. Which inhibition did it give?
The inhibition was -0.97%.

`O=c1oc2ccccc2c2oc3cc(O)c(O)cc3c12` was tested. Which inhibition did it give?
The inhibition was 2.91%.

How did the inhibition turn out when `O=C(c1ccccc1)c1ccccc1C(=O)N1CCN(C(=O)c2ccccc2)CC1` was run?
Its inhibition is -3.19%.

How did the inhibition turn out when `Cc1noc(NS(=O)(=O)c2ccc(N/C=C/C(=O)c3ccc(F)cc3)cc2)c1C` was run?
Its inhibition is 3.6%.

Which inhibition does the source give for `O=c1[nH]c2ccccc2nc1NCCN1CCOCC1` here?
The inhibition was -0.64%.

Which inhibition does the source give for `COc1cc(C(=O)Oc2ccc3c(c2)OCC3=O)cc(OC)c1OC` here?
The inhibition was 1.2%.

`CCOc1ccc(C2CC(c3ccc(F)cc3)Nc3nc(N)nn32)cc1` (centres undefined) was tested. Which inhibition did it give?
The inhibition was 2.32%.

For `O=c1c2ccccc2n(Cc2ccccc2F)c(=O)n1Cc1ccccc1F`, which inhibition is on record?
Its inhibition is 4.63%.

For `Cc1cccc(-c2c3c(=O)n(C)c(=O)n(C)c3c3cccnn23)c1`, which inhibition is on record?
Its inhibition is -0.55%.

How did the inhibition turn out when `CCCCN(CC(=O)NCc1ccc(F)cc1)C(=O)c1ccco1` was run?
Its inhibition is -1.73%.

With `O=C(c1coc(=O)c(Br)c1)N1CCCc2ccccc21` as the compound, how does the inhibition read?
The inhibition was -0.3%.

How did the inhibition turn out when `Cc1ccc2c(c1)C(c1ccccc1)C(=O)O2` (centres undefined) was run?
Its inhibition is 2.36%.

Which inhibition does the source give for `CCOc1cc(/C=N/N=C2/NC(=O)C(CC(=O)O)S2)ccc1OS(=O)(=O)c1ccc(C)cc1` (centres undefined) here?
Its inhibition is 13.1% (active).

For `Cn1cccc1/C=C1\C(=O)NC(=O)N(Cc2ccccc2)C1=O`, which inhibition is on record?
The inhibition was 13.2% (active).

With `Cc1ccc(NC(=O)CSc2nnc(-c3ccco3)c(-c3ccco3)n2)cc1` as the compound, how does the inhibition read?
Its inhibition is 6.2%.

`COc1cccc(C2Nc3c(F)cc(Br)cc3C3C=CCC32)c1OC` (centres undefined) was tested. Which inhibition did it give?
The inhibition was 0.44%.

`O=C1CCN(c2ncccc2[N+](=O)[O-])CC1` was tested. Which inhibition did it give?
The inhibition was -2.93%.

`O=C(NCc1cccs1)c1csc2c1CCCCC2` was tested. Which inhibition did it give?
The inhibition was 1.69%.

`COc1ccc(CN(CC2CCC(C(=O)O)CC2)C(=S)Nc2ccc(C)c(Cl)c2)cc1` (centres undefined) was tested. Which inhibition did it give?
Its inhibition is 5.02%.

How did the inhibition turn out when `CCc1nc(-c2ccccc2)c2ccccn12` was run?
Its inhibition is 0.63%.

Which inhibition does the source give for `COc1ccc(CNC(=O)CCSCc2cccc(Cl)c2)cc1` here?
Its inhibition is 3.22%.

`Cc1nc(NC(=O)C2CC2)sc1C` was tested. Which inhibition did it give?
Its inhibition is -0.38%.

`Nc1ccc(Cc2ccc(N)c(C(=O)O)c2)cc1C(=O)O` was tested. Which inhibition did it give?
The inhibition was 7.1%.

How did the inhibition turn out when `Cc1cc(N2CCC(C(=O)NC3CCCCC3)CC2)nc(-c2ccccc2)n1` was run?
Its inhibition is 13.9% (active).

How did the inhibition turn out when `Cc1noc(C)c1COC(=O)CCOc1ccccc1` was run?
The inhibition was 13.2% (active).

How did the inhibition turn out when `O=C(NCc1ccc(F)cc1)c1ccc(CS(=O)(=O)Cc2ccc(F)cc2)o1` was run?
Its inhibition is 0.32%.

Which inhibition does the source give for `N=C1S/C(=C\c2ccco2)C(=O)N1c1ccc2c(c1)OCO2` here?
The inhibition was 5.07%.

How did the inhibition turn out when `Cc1sc2nc(SCC(=O)NCCO)n(C)c(=O)c2c1C` was run?
Its inhibition is 3.09%.

How did the inhibition turn out when `COc1ccc(/C=C/C(=O)Nc2nnc(C(C)C)s2)cc1OC` was run?
The inhibition was 4.06%.

How did the inhibition turn out when `Cc1ccc(C2C(C(=O)c3cccs3)=C(O)C(=O)N2c2nnc(C)s2)cc1` (centres undefined) was run?
Its inhibition is 2.85%.

`CCc1ccc(NC(=O)CSCCN2C(=O)c3ccccc3C2=O)cc1` was tested. Which inhibition did it give?
Its inhibition is -2.41%.

For `O=C1CC2(CCCCC2)Oc2ccc(Cl)cc21`, which inhibition is on record?
Its inhibition is -3.86%.

Which inhibition does the source give for `Cc1ccccc1OCc1nc(C#N)c(N2CCCC2)o1` here?
The inhibition was -2.21%.

With `O=C(CNc1cccc(C(F)(F)F)c1)N/N=C/c1cn(-c2ccccc2)nc1-c1ccccc1` as the compound, how does the inhibition read?
Its inhibition is -4.25%.

`COc1ccc(C(=O)Nc2ccc([N+](=O)[O-])cn2)c(OC)c1` was tested. Which inhibition did it give?
The inhibition was 0.14%.

For `CCS(=O)(=O)Nc1ccc(C2=NN(C(=S)Nc3ccccc3)C(c3ccco3)C2)cc1` (centres undefined), which inhibition is on record?
The inhibition was -0.65%.

With `O=C1NC(=O)N(c2ccccc2)C(=O)/C1=C\c1ccc([N+](=O)[O-])o1` as the compound, how does the inhibition read?
The inhibition was 16.7%.
